In PubChem BioAssay AID493244 (The Scripps Research Institute Molecular Screening Center, 2011) one finds inhibition data, which are given here for five compounds.

The structures appear in SMILES notation. Hit rate of the full screen: of about 340,000 compounds, about 390 (0.11%) were called active. Shown is part of a subset that was picked to be rich in actives. Values without a mark were called inactive.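 Rule for the calls: active = inhibition above the mean inhibition of all tested compounds plus 3 SD (cut at about 17% in these data); inactive = the rest.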

For the test, the target named is Troponin I, cardiac muscle (Homo sapiens) + Troponin T, cardiac muscle (Homo sapiens) + Troponin C, slow skeletal and cardiac muscles (Homo sapiens) (UniProt P19429+P45379+P63316). Description: calcium desensitizers of cardiac thin filaments – biochemical, IANBD-TnC fluorescence, EC70 calcium, primary screen (AID 493244).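 Note: assay run at fixed EC70 calcium of 1.6 mM.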 The conditions noted are these: IANBD-labeled cardiac RTF, Ca2+ fluorescence; at 7.15 µM; hits give high values.
Take `COC1=C[C@@H]2[C@@H]3Cc4ccc(OC)c(O)c4[C@]2(CCN3C)CC1=O`: the inhibition (commonly the drop in the measured response relative to a control, in per cent) was 19.3% (active). Turning to `Cc1ccc(-c2nc3ccccc3c(=O)n2-c2ccc(Br)cn2)cc1`, the inhibition is -6.33%. The figure for `COC(=O)C1=C(c2ccccc2)C[C@@H]2CC[C@H]1N2C(=O)N1CCCCC1` is 4.81%. The figure for `COc1ccc2c(c1O)-c1cccc3c1[C@@H](C2)N(C)CC3` is 4.82%; for `COc1ccc2c(c1)[C@]13CCCCC1C(C2)N(C)CC3` (stereo not given in full) it is -1.69%.
